D1 antagonist: human D1 dopamine receptor antagonism; HEK293 TREx D1 cells, calcium flux, dopamine EC80; active compounds read low; activity change, negative = inhibition, % at 10 µM; 3.2% of 360,000 active; AID 504652; in the data active means activity change below about -30%; further: on the % scale 0 is the no-effect control and ±100 the full control effect
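Allosteric or orthosteric antagonism assessed as attenuation of the calcium response to EC80 dopamine, added 180 s after compound, in induced HEK293 Trex D1 cells loaded with no-wash calcium dye.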
D1 PAM: potentiators of human D1 dopamine receptor; P21728; HEK293 TREx D1 cells, calcium flux, dopamine EC20 potentiation; potentiation, % at 10 µM; 0.036% of 360,000 active; in the data active means potentiation above about 30%; further: 0% is about no effect
D3 antag: antagonists of human D3 dopamine receptor; P35462; max response, negative = inhibition, %; 2.5% of 360,000 active; D3R cells, DiscoveRx beta-arrestin luminescence, antagonist mode; active compounds read low; in the data active means max response below about -50%; inconclusive means no clear call, values can overlap the other calls; further: on the % scale 0 is the no-effect control and ±100 the full control effect
Target sequence (P35462 whole entry, looked up): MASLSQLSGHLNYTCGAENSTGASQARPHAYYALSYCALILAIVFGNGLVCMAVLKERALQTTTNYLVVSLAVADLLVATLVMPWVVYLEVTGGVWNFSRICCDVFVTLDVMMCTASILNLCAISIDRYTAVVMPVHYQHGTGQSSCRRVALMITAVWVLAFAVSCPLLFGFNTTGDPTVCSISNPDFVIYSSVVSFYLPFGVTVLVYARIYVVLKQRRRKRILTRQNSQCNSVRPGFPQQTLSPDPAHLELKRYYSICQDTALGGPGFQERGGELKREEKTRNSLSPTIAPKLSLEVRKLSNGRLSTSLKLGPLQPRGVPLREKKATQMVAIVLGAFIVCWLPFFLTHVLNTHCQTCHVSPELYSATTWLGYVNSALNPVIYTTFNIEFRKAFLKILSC
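Cells expressing the human receptor were seeded at 1500 cells/well, incubated overnight at 37 degrees C in 5% CO2, then exposed to library compounds with dopamine controls for 90 minutes at 37 degrees C before luminescent detection.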
D3 ag: agonists of human D3 dopamine receptor | P35462 | D3R DiscoveRx beta-arrestin cells, luminescence, 90 min | max activation, % | 0.58% of 410,000 active; in the data active means max activation above about 30%; further: 0% is about no effect
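Cells at 1500/well, incubated overnight, then treated with pinned compounds (dopamine as control) for 90 min at 37 degrees C. DiscoveRx reagent added for 30 - 60 minutes at room temperature; luminescence read.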
D1 ag: agonists of human D1 dopamine receptor. P21728. HEK293 T-REx D1 cells, calcium flux, agonist mode. activation, % at 2 µM. 1% of 360,000 active. AID 504660; in the data active means activation above about 30%; further: 0% is about no effect
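Agonism was scored from calcium flux recorded over 180 s (1 read/s) after pintool compound addition, following a 10-cycle baseline. Cells were inducible force-coupled HEK293 TREx D1, plated overnight at 30 C and loaded with no-wash calcium dye.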
Active calls of the source: *; ? = inconclusive; / = no result given. The list is not random: actives were taken first. Their share in the collection is about 6%.

SMILES	D1 antagonist	D1 PAM	D3 antag	D3 ag	D1 ag
CC(C)CCN1CCC(CN2C(=S)NC[C@@H]2Cc2ccccc2)CC1	/	/	-28	-50	/
O=C(/C=C/c1cccc([N+](=O)[O-])c1)NCCSc1ccccc1	8	-2	-24	-6	0
Cc1cc(O)c(C(=O)c2cnc3c(c2)COc2ccccc2-3)cc1Cl	2	-1	/	16	0
COc1ccc(CNC(=O)COC(=O)Cc2ccc(Cl)cc2Cl)cc1	-47*	-4	-80*	13	17
COc1ccc(N2CC(C(=O)N/N=C/c3cc([N+](=O)[O-])ccc3O)CC2=O)cc1 (stereo unspecified)	-2	1	-52*	-2	-1
COc1ccc(OCc2cccc(C(=O)Nc3ccc(CN4CCCCC4)cc3)c2)cc1	-20	-11	-7	-15	48*
COc1ccc(C2=NCCc3cc(OC)c(OC)cc32)cc1OC	9	-3	-8	2	2
CCCN(CCC)CCCNC(=O)C1c2cc(OC)c(OC)cc2C(=O)N(C)C1c1cccnc1 (stereo unspecified)	-5	-1	-11	-5	2
Cc1noc(Cn2c(=O)c3ccccc3n(CC(=O)Nc3ccccc3C(F)(F)F)c2=O)n1	-2	-1	/	5	2
Cc1nc(NCCc2ccc(F)cc2)c2nnn(Cc3ccccc3)c2n1	11	6	0	5	4
Cc1cccnc1C(NC(=O)C1CCN(Cc2ccc(Cl)cc2)CC1)c1ccc(F)cc1 (stereo unspecified)	/	/	0	-17	/
CN1CCC(C2(O)c3ccccc3CSc3sccc32)CC1 (stereo unspecified)	9	-5	-67*	0	22
O=C(Cc1ccccc1)NCCc1cccc(Cl)c1	-55*	-8	?	-6	27
CCc1[nH]nc2c1C(c1ccc(Br)s1)C(C#N)=C(N)O2 (stereo unspecified)	4	3	-56*	-2	3
CCOC(=O)c1c(NC(=O)CSc2nnc(-c3ccccc3)o2)sc(C(C)=O)c1C	-2	-2	9	16	1
COC(=O)C1=C(C)NC2=C(C(=O)c3ccccc32)C1c1cccc(OC)c1 (stereo unspecified)	-3	-3	-14	3	1
C[n+]1c2cc(N)ccc2cc2ccc(N)cc21 (tested in a mixture with another compound)	/	/	/	13	/
Cc1[nH]n(-c2ccccc2)c(=O)c1C=Nc1cccc2cccnc12	4	-8	-87*	-20	1
O=C1C(Cc2ccccc2)Nc2ncnc(N3CCc4ccccc4C3)c2N1Cc1ccccc1 (stereo unspecified)	/	/	-18	26	/
O=C(NCc1ccccc1)c1[nH]c(C(F)(F)F)nc1-c1ccccc1	/	/	-24	65*	/
O=C(Nc1nc2c(s1)CCCC2)C1CCCN1C(=O)c1cccs1 (stereo unspecified)	10	1	-53*	-5	0
COc1ccc(OC)c(NC(=O)CCN2CCN(c3ccccc3OC)CC2)c1	-64*	0	-84*	-17	3
COCCNC(=O)C1CCCN(Cc2ccc(-c3ccccc3)cc2)CC1 (stereo unspecified)	/	/	11	-6	/
O=C(NCCN1CCOCC1)c1ccc(Cl)c(S(=O)(=O)N2CCCCC2)c1	-36*	7	-24	-21	3
Cc1cccc(Nc2nc(-c3ccccn3)cs2)n1	-20	2	-79*	-41	3
CCCCC(=O)Nc1cc(-c2nc3cccnc3s2)ccc1C	-1	0	/	2	1
CC(C)CSC1=NSC2=NC(=O)/C(=C\c3coc4ccccc4c3=O)C(=N)N12	-22	-9	10	13	240*
Cn1c(=O)oc2cc(S(=O)(=O)N3CCCC(C(=O)N4CC=C(c5ccccc5)CC4)C3)ccc21 (stereo unspecified)	-28	-7	/	/	5
CCc1ccc(S(=O)(=O)c2nnn3c2nc(NC(C)C)c2sccc23)cc1	-33*	-7	/	2	3
CC(=O)NCC(=O)OCC(=O)Nc1ccc(C(C)=O)cc1	-31*	4	0	-7	5
